Measured values as given in article PMC4336329 (PLoS ONE, 2015).
Hit rate of the full screen: of about 310,000 compounds, about 14,000 (4.5%) showed an effect of 50% or more. Effects have a minus sign here. The sample holds strong results, similar compounds and a random draw of the others, so the mix is not that of the screen.

Biological target: human ether-à-go-go-related gene (hERG) potassium channel (human, UniProt Q12809)
Experiment: primary screen, population patch clamp on CHO cells stably expressing hERG; higher = less effect of the substance
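Further: peak tail current of the secondary pulse compared with the same well before compound.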

Sequence of human ether-à-go-go-related gene (hERG) potassium channel (Q12809 whole entry, looked up): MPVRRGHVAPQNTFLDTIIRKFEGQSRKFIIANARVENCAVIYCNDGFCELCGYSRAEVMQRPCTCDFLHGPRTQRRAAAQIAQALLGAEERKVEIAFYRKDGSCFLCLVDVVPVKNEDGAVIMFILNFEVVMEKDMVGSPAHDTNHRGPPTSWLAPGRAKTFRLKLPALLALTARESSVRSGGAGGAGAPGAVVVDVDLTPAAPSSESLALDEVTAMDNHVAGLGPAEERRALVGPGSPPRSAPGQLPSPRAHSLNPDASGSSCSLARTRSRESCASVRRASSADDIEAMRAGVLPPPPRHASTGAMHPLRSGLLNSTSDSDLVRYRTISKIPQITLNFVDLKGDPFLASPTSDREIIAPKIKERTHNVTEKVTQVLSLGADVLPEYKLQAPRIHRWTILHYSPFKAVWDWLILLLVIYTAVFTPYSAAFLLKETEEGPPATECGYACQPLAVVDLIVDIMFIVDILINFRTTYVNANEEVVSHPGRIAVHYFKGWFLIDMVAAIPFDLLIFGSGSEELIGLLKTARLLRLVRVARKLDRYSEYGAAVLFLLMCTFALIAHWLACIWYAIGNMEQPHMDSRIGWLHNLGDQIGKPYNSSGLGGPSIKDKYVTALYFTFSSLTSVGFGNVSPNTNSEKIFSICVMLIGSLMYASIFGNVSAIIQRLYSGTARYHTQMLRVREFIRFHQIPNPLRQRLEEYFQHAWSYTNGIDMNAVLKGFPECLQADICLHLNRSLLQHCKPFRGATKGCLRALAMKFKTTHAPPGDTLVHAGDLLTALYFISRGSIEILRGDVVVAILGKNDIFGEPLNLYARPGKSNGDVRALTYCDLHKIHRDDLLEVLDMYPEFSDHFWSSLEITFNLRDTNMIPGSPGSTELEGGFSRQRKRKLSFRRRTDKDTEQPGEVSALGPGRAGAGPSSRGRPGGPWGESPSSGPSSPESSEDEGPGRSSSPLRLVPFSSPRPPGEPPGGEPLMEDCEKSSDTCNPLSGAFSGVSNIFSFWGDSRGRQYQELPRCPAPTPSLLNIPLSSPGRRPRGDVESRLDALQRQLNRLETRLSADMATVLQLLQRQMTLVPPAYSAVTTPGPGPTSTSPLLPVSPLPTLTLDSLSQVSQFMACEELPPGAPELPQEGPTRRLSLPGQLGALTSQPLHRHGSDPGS

Structure (SMILES)	hERG current change (%, negative = inhibition) at 10uM
COc1ccc(S(=O)(=O)Nc2ccc(-n3cnnn3)cc2)cc1[N+](=O)[O-]	0.00208%
C[C@]12CC[C@@H](O)C[C@@H]1CC[C@@H]1[C@@H]2CC[C@]2(C)C(=O)CC[C@@H]12	5.99%
Cc1ccc(N)cc1CN1CCCC1=O	2.15%
Cc1ccc(CONC(=O)c2ccc(OC(F)F)cc2)cc1	-30.9%
Cc1cc(C(=O)OCC(=O)NCCc2ccccc2)c2ccccc2n1	-17.7%
CCOC(=O)N1CCN(CCC(=O)Nc2ccc(C)cc2)CC1	4.65%
CCCCn1c(=O)n(C)c(=O)c2c(C(F)(F)F)cc(-c3ccncc3)nc21	-28%
CCS(=O)(=O)N1N=C(c2cccc(NS(C)(=O)=O)c2)CC1c1ccccc1 (stereo not drawn)	-16.9%
Cc1ccc(-c2nc(CN(C)C(C3CC3)C3CC3)c(C)o2)cc1	-56.6%
Cc1cccc(N2CCN(C(=O)c3c(C)nn(Cc4ccccc4Cl)c3C)CC2)c1C	-0.851%
COc1ccccc1S(=O)(=O)Cc1ccc(C(=O)N2CCN(c3ccccn3)CC2)o1	-17.8%
CCOc1ccc2nc(NCCCNC(=O)c3cc(OC)c(OC)c(OC)c3)c(C#N)cc2c1	-51.3%
Cc1ccc(-c2nnc(NC3CCCCC3)c3ccccc23)cc1S(=O)(=O)N1CCN(C)CC1	-54.6%
CCOC(=O)N1CCC(NC(=O)c2cc3c(-c4ccccc4F)nn(C)c3s2)CC1	13.5%
O=C(O)c1cc([N+](=O)[O-])c(NCc2cccnc2)c([N+](=O)[O-])c1	9.52%
Cc1cccc(Nc2ccc(S(=O)(=O)N3CCOCC3)cc2[N+](=O)[O-])c1	-30.2%
COc1ccc(CCNC(=O)c2cnc3n(c2=O)CCS3)cc1OC	-5.87%
Nc1nnc(SCc2nnc(-c3ccccc3)o2)s1	-1.84%
CCc1ccc(NC(=O)[C@@H](NC(=O)[C@@H]2Cc3ccccc3CN2)C(C)CC)cc1 (stereo partly drawn)	-13.6%
Cn1c(SCC(=O)N2CCN(Cc3ccccc3)CC2)nnc1-c1ccncc1	-2.39%
CCc1cc(=O)oc2c3c(cc(OCC(=O)NCCCn4ccnc4)c12)OC(C)(C)CC3	-51.1%
Nc1nc2n(n1)C(c1cccs1)CC(c1ccc(Br)cc1)N2 (stereo not drawn)	-57.5%
O=C(CCCCCn1c(=S)[nH]c2ccc(N3CCOCC3)cc2c1=O)NCc1ccccc1Cl	4.65%

Structure (SMILES)	hERG current change (%, negative = inhibition) at 10uM
Cc1ccc(-n2cc(CN3CCC(CO)(Cc4cccc(C(F)(F)F)c4)CC3)cn2)cc1	-76%
CN1C(C(=O)NCCc2cccs2)CC2Cn3c(nc4cc5ccccc5cc43)C21 (stereo not drawn)	-65.9%
Cc1cc(OCC(=O)Nc2cnn(CCCC(=O)O)c2)ccc1Cl	18%
CCOc1ccccc1N1CC(C(=O)Nc2c(C)n(C)n(-c3ccccc3)c2=O)CC1=O (stereo not drawn)	20.7%
COc1cc2c(cc1Cl)/C(=C\CCN(C)C)c1ccccc1S2.O=S(=O)(O)O	-35.4%
CCn1cc(C(=O)N2CCN(c3ccccn3)CC2)c(=O)c2cc(S(=O)(=O)N3CCC(C)CC3)ccc21	-55.9%
Cn1nc(C(F)(F)F)c(-c2ccc(Br)cc2)c1NC(=O)c1cccnc1	0.61%
Cc1ccc(Nc2c(-c3ccc(C)o3)nc3cnccn23)cc1	4.98%
CCN(C(=O)c1ccccc1F)c1nc(-c2ccc(OC)cc2)cs1	22.8%
Cc1ccc(OCC(O)Cn2c(=N)n(CCN3CCOCC3)c3ccccc32)cc1.Cl (stereo not drawn)	-43.6%
CC12CCC(C(=O)N3CCN(c4ncccn4)CC3)(c3nc4ccccc4nc31)C2(C)C (stereo not drawn)	-20.2%
Oc1cccc(Nc2nc(-c3ccccc3)nc3ccccc23)c1	9.56%
CCCOc1ccc(/C=C2\SC(N)=NC2=O)cc1OC	3.66%
Cc1ccccc1-c1nc(CN2CCCC(C(=O)NCCCN3CCOCC3)C2)c(C)o1 (stereo not drawn)	-7.84%
CN1CCN(c2ccc(-c3cccc(NC(=O)COc4ccc(Cl)cc4)c3)nn2)CC1	-50.7%
COc1cccc(OCc2cc(C(=O)N3CCN(C4CCCCC4)C(=O)C3)no2)c1	-3.09%
COC(=O)c1nc2cc3c(cc2c(C)c1C(=O)OC)OCO3	10.8%
CCOC(=O)C1(Cc2cccc(OC)c2)CCCN(C(=O)c2cc(C)oc2C)C1 (stereo not drawn)	-6.37%
O=c1[nH]c(C2CCN(S(=O)(=O)c3ccc(C(F)(F)F)cc3)CC2)nc2c1nnn2Cc1ccccc1	8.98%
CCCN=C1CC(C)(C)CC(=O)/C1=C(/O)CCCN1C(=O)c2ccccc2C1=O	-11.4%
Cc1ccc(CNS(=O)(=O)c2cc3c(cc2C)NC(=O)CO3)cc1	-39.8%
CSc1ccc(CN(C)C(=O)C2CCN(C(=O)Nc3ccccc3)CC2)cc1	-67.4%
